An excerpt weighted towards active compounds, which were near 10% of everything screened.
JMJD2A Tudor inh = JMJD2A Tudor domain (human) inhibition; AlphaScreen JMJD2A-Tudor / H3K4me3 peptide binding; O75164; Potency, µM (doses to about 114 µM), without a hit: at the highest dose activity change, negative = inhibition, actives largely listed as inhibitors; actives 4.4% (n = 390,000); AID 504339; note: % is set by controls: 0 for no effect and ±100 for the full control effect; nearly all actives have a fitted effect of over 50% in size
HP1b chromo inh = HP1-beta chromodomain-methylated histone interaction inhibition; actives 0.56% (n = 390,000); AlphaScreen HP1-beta / biotin-H3K9me3 peptide binding; Potency, µM (highest dose often 114 µM), without a hit: at the highest dose activity change, negative = inhibition, hits mostly inhibitors; AID 540317; note: nearly all actives have a fitted effect of over 70% in size
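Compound inhibition of the preformed complex between 50 nM HP1-beta and 50 nM biotinylated H3K9me3 peptide was read by AlphaScreen. Buffer was PBS pH 7.4 with 0.01% Tween-20. Incubations ran 30 min at room temperature, with 10 ug/mL donor/acceptor beads.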
GLS inhibitor = blocks human kidney-isoform glutaminase activity. O94925. Potency, µM (doses to about 45.5 µM), for inactives: top-dose activity change, negative = inhibition, actives largely listed as inhibitors. actives 0.21% (n = 410,000). GLS enzymatic activity, qHTS titration; note: % is set by controls: 0 for no effect and ±100 for the full control effect
Target sequence (O94925 whole entry, looked up, canonical isoform): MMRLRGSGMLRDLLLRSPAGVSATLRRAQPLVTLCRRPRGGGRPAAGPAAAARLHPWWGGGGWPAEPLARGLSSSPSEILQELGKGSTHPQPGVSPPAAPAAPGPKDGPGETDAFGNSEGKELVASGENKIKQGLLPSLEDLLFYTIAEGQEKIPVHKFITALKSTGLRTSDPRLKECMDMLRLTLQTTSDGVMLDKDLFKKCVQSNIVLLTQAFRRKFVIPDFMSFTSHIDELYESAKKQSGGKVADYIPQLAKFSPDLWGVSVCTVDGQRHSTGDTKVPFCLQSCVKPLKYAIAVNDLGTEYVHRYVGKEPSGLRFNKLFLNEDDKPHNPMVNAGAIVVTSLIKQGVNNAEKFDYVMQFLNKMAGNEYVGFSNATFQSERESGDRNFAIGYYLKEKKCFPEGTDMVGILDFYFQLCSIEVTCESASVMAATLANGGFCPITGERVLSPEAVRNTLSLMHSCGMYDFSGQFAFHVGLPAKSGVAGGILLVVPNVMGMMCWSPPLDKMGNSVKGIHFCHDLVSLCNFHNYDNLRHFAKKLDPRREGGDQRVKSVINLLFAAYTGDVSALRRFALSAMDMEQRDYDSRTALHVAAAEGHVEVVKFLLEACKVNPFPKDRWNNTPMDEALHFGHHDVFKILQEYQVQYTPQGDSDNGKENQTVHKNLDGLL
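Read-out is an Amplex red fluorescence increase coupled through glutamate oxidase and HRP, measured before and after 30 min room-temperature incubation. hKGA is in 45 mM KH2PO4 (pH 8.2) with 0.02% Tween-20; glutamine added as 1mM solution.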
L3MBTL1 inh = blocks human L3MBTL1; Q9Y468; AlphaScreen L3MBTL1–H3K9me1 peptide binding; Potency, µM (doses to about 57.1 µM), for the others: at the highest dose activity, negative = inhibition, most hits filed as inhibitors; actives 0.66% (n = 230,000); note: % is set by controls: 0 for no effect and ±100 for the full control effect; nearly all actives have a fitted effect of over 60% in size
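Displacement of a biotinylated histone H3(1-15) peptide monomethylated at Lys9 (75 nM) from L3MBTL1 (50 nM) was measured by AlphaScreen after a 30 min room-temperature compound incubation; cefsulodin titration served as intraplate control.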
G9a block = inhibitors of human histone lysine methyltransferase G9a; actives 8.8% (n = 350,000); Potency, µM (series often up to 102 µM), inactives show at the highest dose activity, negative = inhibition, most hits filed as inhibitors; Q96KQ7; G9a H3K9 monomethylation, AlphaScreen, 2 h; AID 504332; note: % is set by controls: 0 for no effect and ±100 for the full control effect; nearly all actives have a fitted effect of over 75% in size
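Compounds were preincubated with 20 nM G9a for 15 min, after which biotinylated H3K9 peptide (500 nM) and SAM (20 uM) started a 2 h room-temperature reaction. Monomethylated product was quantified by antibody-based AlphaScreen chemiluminescence.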
BAZ2B inh = inhibitors of human BAZ2B bromodomain | Q9UIF8 | AlphaScreen BAZ2B-H3K14Ac peptide displacement | Potency, µM (series often up to 114 µM), for the others: top-dose activity change, negative = inhibition, most hits filed as inhibitors | actives 4.4% (n = 360,000) | AID 504333; note: % is set by controls: 0 for no effect and ±100 for the full control effect; nearly all actives have a fitted effect of over 60% in size
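Compounds, titrated to a top concentration of 110 uM, were incubated 30 min at room temperature with preformed BAZ2B/acetyl-K14 H3 peptide complex (50 nM each). Proximity signal was measured by AlphaScreen after 20 min with beads.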
Starred values were filed as active, the others as inactive; u = inconclusive; x = no result given; ! = repeats disagree; [ ] = dose if it differs, or a comment. Calls come from the whole dose curve; as a rule, active = well fitted curve in the direction sought with a large enough effect; inconclusive = small, poorly fitted or top-dose-only effect, or another doubt; inactive = no such curve, though single readings can be large; an effect the other way counts as inactive or inconclusive. Potency is the fitted concentration of half-maximal effect.

SMILES | JMJD2A Tudor inh | HP1b chromo inh | GLS inhibitor | L3MBTL1 inh | G9a block | BAZ2B inh
CNC(=O)C1CCCN(c2nnc(C)c3c(C)n(-c4ccccc4)nc23)C1 (stereo unspecified) | -6% | 22% | 1% | x | -7%[59 µM] | -4%
CCc1ccc(NC(=O)C(=O)NCCc2sc(-c3ccc(C)cc3)nc2C)cc1 | -21% | 13%[57 µM] | -3% | x | 8%[59 µM] | 5%
Cc1ccc(S(=O)(=O)N2CCN(C(=O)N(C)C)CC2)cc1C | -12% | 29% | -2% | x | -5%[12.7 µM] | -1%
COCC(C)NC(=O)Cn1c(SCc2ccccc2)nc2ccccc21 (stereo unspecified) | -10%[57.1 µM] | 10%[57 µM] | 3% | x | 45µM* | 12%
COc1ccc(C2C(C(C)=O)=C(O)C(=O)N2CCCn2ccnc2)cc1OC (stereo unspecified) | -10% | 25% | 15% | 1% | 50µM* | u
Cc1cccc(-n2c(O)c(C=Nc3ccccc3-c3n[nH]c(=S)[nH]c3=O)c3ccccc3c2=O)n1 | u | 9% | 19% | -9% | 40µM* | -34%
O=C(NCCN1CCOCC1)c1ccc([N+](=O)[O-])cc1[N+](=O)[O-] | 0% | 28% | 2% | 12% | -14%[59 µM] | 14%
COc1ccc(CCNC(=O)c2c(C)oc3nc(C)nc(N4CCOCC4)c23)cc1OC | -8% | 26% | -4% | x | -9%[59 µM] | 8%[57.1 µM]
Cc1ccc(NC(=O)C(Cc2ccccc2)NS(=O)(=O)c2ccc3c(c2)oc(=O)n3C)cc1F (stereo unspecified) | -16% | 26% | 0% | x | 0%[59 µM] | -16%
C=C1CC[C@H](O)C/C1=C/C=C1\CCC[C@]2(C)C([C@H](C)CCCC(C)(C)O)CC[C@@H]12 (stereo partly specified) | x | x | x | x | 22%[59 µM] | x
NC(=O)c1ccc(N=Nc2c(-c3ccccc3)[nH]n(-c3ccccc3)c2=O)cc1 | x | x | x | -5% | -35% | x
Cc1nc(N2CCCCC2)sc1C(=O)c1cccc([N+](=O)[O-])c1 | u | u | -1% | -3% | u | 40µM*
Cc1nn(-c2ccc(F)cc2)c(-n2cccc2)c1C(=O)NCCCN1CCN(c2cccc(Cl)c2)CC1 | u | -8% | -2% | x | u | u
Nc1n[nH]c(N)c1N=Nc1ccc(Cl)cc1Cl | 32µM* | -11% | 1% | -17% | u | 32µM*
O=S(=O)(c1ccc(Cl)cc1)c1nc(-c2ccco2)oc1SCc1ccc(F)cc1 | -10% | 25% | -7% | x | u | -18%
CCN1c2cc(C)ccc2-n2cccc2C12CCN(C(=O)Nc1cc(OC)c(OC)c(OC)c1)CC2 | u | -17%[57 µM] | 9% | x | u | -34%
CCSc1nc(-c2ccco2)ccc1C#N | u | 35% | 2% | x | u | 1%
CCCCN(CCCC)S(=O)(=O)c1ccc(NC(=O)Cc2cccs2)cc1 | 45µM* | -27% | -16% | x | -36%[59 µM] | u
COC(=O)c1ccc(NC(=S)NN2CCCCC2c2cccnc2)cc1 (stereo unspecified) | -13% | 46% | 19% | 12% | x | -5%
COc1ccc(N=C2C(=Nc3ccc(OC)cc3)N(c3ccc(OC)cc3)C(=S)N2C(=O)c2ccc(OC)cc2)cc1 | u | -53% | -8% | u | 3.5µM* | u
Oc1ccc(-c2cn3c(n2)SCC3)cc1O | 11µM* | u | u | x | 1.1µM* | u
Cn1cc(CN2CC3C[C@@H]4CC2C[C@H](C3)C4)c(-c2ccc3c(c2)OCCO3)n1 | -12% | 25% | -7% | -5% | 50µM* | u
CCNC(=O)c1cnc2sc(N3CCCCCC3)nn2c1=O | -9% | 27% | -6% | x | 4%[59 µM] | -11%
CCS(=O)(=O)Nc1ccc(C2=NN(C(=O)c3ccccc3)C(c3cccs3)C2)cc1 (stereo unspecified) | -22% | 34% | 0% | x | 28µM* | 79µM*
CCNC(=O)C1CCCc2c1[nH]c1ccc(Cl)cc21 (stereo unspecified) | -15%[57.1 µM] | 0% | 0% | x | -8%[59 µM] | 79µM*
SMILES | JMJD2A Tudor inh | HP1b chromo inh | GLS inhibitor | L3MBTL1 inh | G9a block | BAZ2B inh
COc1ccccc1NC(=O)C1=C(C)Nc2nc(CCCO)nn2C1c1cccnc1 (stereo unspecified) | 3% | 27% | 21% | 0% | 50µM* | -5%
O=c1cc(CSc2ccc(Cl)cc2)[nH]c2[nH]n(-c3ccccc3)c(=O)c12 | u | u | -16% | u | 40µM* | 35µM*
O=C1COc2ccc(C(=O)NC3CC3)cc2N1 | -14% | 26% | 3% | x | 18%[59 µM] | -5%
COC(=O)C1=C(N)Oc2cc(C)n(CC3CCCO3)c(=O)c2C1c1ccccc1OC (stereo unspecified) | 6% | 28% | 20% | 0% | 4%[12.7 µM] | -9%
CN1c2ccccc2C(C)(C)C12C=Cc1cc(O)ccc1O2 (stereo unspecified) | 45µM* | u | u | -28% | x | 45µM*
O=C1NN=COc2ccccc21 | -15% | 28% | 10% | 1% | -5%[12.7 µM] | 56µM*
CC(=O)n1c2c(c3ccccc31)OC(N)=C(C#N)C2c1cccc(Cl)c1Cl (stereo unspecified) | -19% | 23% | 6% | 3% | 45µM* | 3%
COc1ccccc1S(=O)(=O)Cc1ccc(C(=O)NCc2ccc(Cl)cc2)o1 | 7% | 45% | -7% | x | 3%[59 µM] | -17%
NC(=O)CC1NC(=O)c2cc([N+](=O)[O-])cc(I)c2OCCC(C(N)=O)NC(=O)[C@@H]2CCCN2C1=O (stereo partly specified) | -17% | 42% | 6% | 12% | 79µM* | -9%
CCS(=O)(=O)N1CCc2cc(C(=O)Nc3cc(C(F)(F)F)ccc3Cl)ccc21 | -25% | 30% | -18% | x | -1%[59 µM] | -2%
CCOc1ccc(/C=N/N2CCN(Cc3ccccc3)CC2)cc1 | u | u | -12% | u | 40µM* | 50µM*
Cc1cnc(NC(=O)CSc2ncc(-c3ccccc3)n2Cc2ccco2)s1 | u | -2% | -1% | x | u | 22µM*
O=C(O)C(Cc1ccccc1)N1C(=O)/C(=C/C=C/c2ccco2)SC1=S (stereo unspecified) | 10µM* | 10µM* | -27% | 1.3µM* | x | 8.9µM*
CCc1cccc(C)c1NC(=O)c1cccc(C(=O)Nc2c(C)cccc2CC)c1 | -14% | -6% | 9% | x | -1%[59 µM] | -1%
Cc1nc(Nc2ccc(Cl)cc2)cc(-c2ccccc2)n1 | 40% | 112% | 2% | x | 44%[59 µM] | 23%
O=C(Nc1cccnc1)c1cc(-c2ccc(Cl)c(Cl)c2)on1 | -9% | 16% | -8% | x | 7% | 0%
COc1ccc(-c2nnc(SCC(=O)Nc3cccc(Cl)c3C)nc2-c2ccc(OC)cc2)cc1 | u | -6% | 2% | x | -29%[59 µM] | -26%
O=C(O)c1cccc(S(=O)(=O)Nc2cccc3ccccc23)c1 | -25% | 1% | 11% | x | 40µM* | -1%
O=C(CSc1ccc2nnc(-c3cccnc3)n2n1)NCc1ccco1 | -6% | 40% | -11% | x | 79µM* | -32%
Cc1cccnc1NC(=S)Nc1ccc(Br)cc1Cl | u | u | -16% | -18% | u | 50µM*
CC1=C(C(=O)OC2CCCCC2)C(c2ccc(C)o2)C2=C(CC(C)(C)CC2=O)N1 (stereo unspecified) | -14% | 46% | -2% | -7% | 2%[12.7 µM] | -6%
O=C(NC(C(=O)N/N=C/c1cccc2ccccc12)c1n[nH]c(=O)c2ccccc12)c1ccccc1 (stereo unspecified) | -23% | -2% | 0% | -21% | -18% | -35%
O=C(/C=C/c1ccco1)N(Cc1ccccc1)C1CCS(=O)(=O)C1 (stereo unspecified) | -15% | 26% | -10% | -5% | 35µM* | -28%
CCCCN1C(=O)c2ccccc2NC1c1ccc(OC)c(COc2ccc(NC(C)=O)cc2)c1 (stereo unspecified) | -34% | x | x | x | x | x
C/C(CC(=O)NC1CCCCCC1)=N\NC(=O)c1cnccn1 | 2.2µM* | 12% | 6% | 6% | u | -4%

Screening data from PubChem.
